About 1,000 (0.32%) of roughly 310,000 compounds were called active. These entries were drawn from the full list. Potency and affinity values are given separately. A number with no mark means an inactive call. How the calls were made is not given here.
Test: PhoP regulon inhibitors, Salmonella typhi PhoP promoter GFP reporter, confirmatory (AID 1850);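 further: 0% = induced wells with vehicle and 100% = uninduced wells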
Conditions: fluorescence, 4 h, at 50 µM, hits give high values

Row | Compound | inhibition [%]
1 | N#Cc1ccccc1OCC(O)CS(=O)(=O)c1ccccc1 (stereo not given) | 8.05
2 | Cc1ccc(NNC(=O)c2cc(C(C)(C)C)nn2Cc2ccccc2)cc1 | 1.12
3 | Cc1cc(C)cc(NS(=O)(=O)c2csc(C(N)=O)c2)c1 | -4.13
4 | N#Cc1c(C(F)(F)F)cc(Cc2ccccc2)nc1SCC(=O)NCC(=O)O | -9.26
5 | Cc1ccc2oc(=O)c3cc(C(=O)NCCCN4CCc5ccccc5C4)sc3c2c1 | -1.04
6 | Cc1c(OCC(=O)N[C@@H](Cc2c[nH]c3ccccc23)C(=O)O)ccc2c1oc(=O)c1ccccc12 | 4.69
7 | CCOC(=O)C1CCCN(C(=O)c2ccc3nc(-c4ccccc4)c(-c4ccccc4)nc3c2)C1 (stereo not given) | 5.36
8 | CCCc1nc2sc(C(=O)OCC)c(N)c2c2c1COC(C)(C)C2 | 0.3
9 | O=C(CSc1nccc(=O)[nH]1)Nc1ccc(Br)c(Cl)c1 | 4.82
10 | CCN(CC)C(=O)CSc1nc(COc2ccccc2)nc2ccccc12 | -0.33
11 | CC[C@H](C)[C@@H](CNC)NC[C@@H](Cc1ccc(O)cc1)NCC(C)(C)C | 4.52
12 | CC[C@@H](C)[C@H](CN[C@H](CNC)[C@@H](C)O)NCCc1ccc(OC)cc1 | 4.36
13 | O=C(O)CCCC(=O)NCCCCc1ccccc1 | -10.7
14 | CCCCCCSc1cc(-c2nc3cc(C)ccn3c2NCCCC)ccc1OC | 0.7
15 | CCCCCSc1cc(O)c(C(CNC)C(C)C)cc1OC (stereo not given) | -3.45
16 | CNCCc1ccc(OC)c(OC)c1 | 10.9
17 | CCCCCSc1cc(OC)c(CCN(C)C)cc1OC | 11.2
18 | COc1cc2ccc3c(CCN(C)C)cc(OC)c(OC)c3c2cc1OC | 13.6
19 | CCCCCSc1cc(OC)c(CCN)cc1OC | 15.9
20 | Cc1ccccc1S(=O)Cc1ccc(C(=O)NC2CCN(Cc3ccccc3)CC2)o1 (stereo not given) | -1.02
21 | COCC1CCN(C(=O)C2CCC(=O)N(CCc3cccc(F)c3)C2)CC1 (stereo not given) | -0.82
22 | COc1cc(/C=N/N2CCN(c3ccc(Cl)cc3)CC2)cc(OC)c1OC(C)=O | -1.44
23 | CC(=O)N1CCN(c2ccc(NC(=O)c3cccc(Cl)c3)cc2)CC1 | 13.2
24 | O=C(CCS(=O)(=O)c1ccc(Cl)cc1)Nc1nc(-c2ccncc2)cs1 | -19.9

Row | Compound | inhibition [%]
25 | Cc1ccc(C(=O)CC(=O)c2ccccc2)cc1 | 2.22
26 | Cc1ccc(C(=O)Nc2ccccc2Sc2ccccc2)cc1 | 8.29
27 | Cc1cc(Nc2cccc(C(F)(F)F)c2)n2nc(C)nc2n1 | 2.14
28 | Brc1ccc2c(c1)C(C1=NCCN1)c1ccccc1CS2 (stereo not given) | -3.48
29 | Clc1ccc2c(c1)C(OC1CN3CCC1CC3)c1ccccc1CS2 (stereo not given) | -1.82
30 | COc1ccc(C(=O)NCCCOC(=O)c2ccc(OC)cc2)cc1 | -6.57
31 | CCOC(=O)c1sc(=NC(=O)c2ccc(F)cc2)n(C)c1C | 0.21
32 | Cc1cc(N2CCC(C)CC2)nc(-c2ccccc2O)n1 | -7.47
33 | Cc1cc(N2CCN(C3CCCCC3)CC2)nc2cccc(O)c12 | 40.7
34 | CN(C)c1ccc(/C=N/NC(=O)c2cccc(C(=O)N/N=C/c3ccc(N(C)C)cc3)n2)cc1 | -1.09
35 | COc1ccc(-c2ccc(=O)n(CC(=O)Nc3cccc(O)c3)n2)cc1OC | -4.09
36 | O=c1cc(CN2CCN(C/C=C/c3ccccc3)CC2)c2cc(O)ccc2o1 | 0.2
37 | O=c1cc(CN2CCN(C/C=C/c3ccccc3)CC2)c2cc(O)c(-c3ccccc3)cc2o1 | 1.7
38 | COc1cc(C(=O)NCC(=O)OCC(=O)Nc2nnc(-c3ccccc3)o2)cc(OC)c1OC | 1.32
39 | Cc1cc(C)n2nc(S(=O)(=O)NC(C)(C)C)nc2n1 | -11.7
40 | COc1cccc(NS(=O)(=O)c2nc3nc(C)cc(C)n3n2)c1 | 5.81
41 | CCOc1cc2[nH]c(=O)n(CCCC(=O)NCc3ccco3)c(=O)c2cc1OCC | -5.99
42 | O=C(CNS(=O)(=O)/C=C/c1ccccc1)OC1CCOC1=O (stereo not given) | -7.99
43 | COc1ccc(C(C[N+](=O)[O-])n2nc(C)cc2C)cc1 (stereo not given) | 3.95
44 | Cc1cc(C)n(C(C[N+](=O)[O-])c2ccc(Cl)cc2)n1 (stereo not given) | 17.4
45 | O=C(NCCCc1ccncc1)C1CCC(=O)N(Cc2ccc(Cl)cc2)C1 (stereo not given) | 2.99
46 | CC(C)(C)NC(=S)NNC(=O)[C@H]1C[C@@H]1c1ccccc1 | -2.2
47 | CCCCCCCCCCOC(=O)Cn1c(COc2ccccc2)[n+](C)c2ccccc21 | 0.36
48 | CCCCCOC(=O)Cn1c(=O)oc2ccc(C)cc21 | -6.52

Row | Compound | inhibition [%]
49 | CN(C)C(=O)Oc1cccc(OCc2n(C)c3ccccc3[n+]2C)c1 | -12.8
50 | CCCCOC(=O)Cn1c(=O)n(CC(=O)OCCCC)c2ccccc21 | 2.5
51 | Cc1cccc(OCCCCn2c(CO)nc3ccccc32)c1 | 1.97
52 | CCCCCOC(=O)Cn1c(=O)oc2ccccc21 | 4.41
53 | CCCCOC(=O)Cn1c(=N)n(CCC)c2ccccc21 | -6.14
54 | CCCCOC(=O)Cn1c2ccc(OC)cc2c2nc3ccccc3nc21 | -14.3
55 | C=C(C)Cn1c(SCC(=O)N/N=C/c2ccccc2)nc2ccccc2c1=O | 2.73
56 | CCOC(=O)C1CCCN(C(=O)CSc2ccccc2)C1 (stereo not given) | 0.88
57 | CC(C)(C)c1cc(NS(=O)(=O)c2cccs2)no1 | 2.79
58 | CC(C)NC(=O)C1CCCN(S(=O)(=O)c2cccc3nonc23)C1 (stereo not given) | 5.72
59 | CSc1cnc2c(N)nc(N(C)C)nc2n1 | -2.44
60 | CCOc1cc(NC(=O)C2CC2)c(OCC)cc1NC(=O)CCn1nnc2ccccc21 | 0.44
61 | CCn1cc(CN2CCC(n3nccc3NC(=O)C3CCCC3)CC2)c(C)n1 | -10.6
62 | Brc1ccc(-c2nnc(-c3ccco3)o2)cc1 | 7.53
63 | CN(C)C(=O)Oc1ccc(OCc2n(C)c3ccccc3[n+]2C)cc1 | -10.3
64 | CCCCc1n(CC(=O)c2ccc(Cl)cc2)c2ccccc2[n+]1C | 0.37
65 | Cc1nonc1OCCNCc1c(C(=O)N2CCCCCCC2)nc2ccc(Cl)cn12 | 0.8
66 | Cc1ccc(CN2CC(C(=O)Nc3cc(S(C)(=O)=O)ccc3Cl)CC2=O)cc1 (stereo not given) | -8.57
67 | CC1(C)Cc2cccc(OCC(=O)N3CCN(c4cccc(C(F)(F)F)c4)CC3)c2O1 | 7.47
68 | Cc1cc(C)c(OCCNCc2ccccc2)c(C)c1 | -8.25
69 | Cc1cc(C)c(OCCCNCc2ccccc2)c(Br)c1 | 13.8
70 | COCCCNCCCCOc1c(Cl)cc(C)cc1Br | 1.04
71 | Cc1cc(Cl)cc(C)c1OCCNCc1ccccc1 | -3.01
72 | CCn1c(N2CCN(CC(=O)Nc3cccc(C)c3C)CC2)nc2ccccc21 | -2.87

Row | Compound | inhibition [%]
73 | Cc1cccc(NC(=O)CCNC(=O)c2ccco2)c1 | -1.77
74 | CN(C)c1cnn(-c2ccccc2)c(=O)c1Cl | -7.8
75 | CC(C)(O)CC[C@H](OC(=O)c1ccccc1)[C@](C)(O)[C@H]1CC[C@@]2(O)C3=CC(=O)[C@@H]4C[C@@H](O)[C@H](O)C[C@]4(C)C3CC[C@]12C (stereo not given in full) | 4.63
76 | COc1ccc(C(C)NC(=O)Cc2ccc(Br)cc2)cc1 (stereo not given) | 3.69
77 | CCOc1ccccc1NC(=O)c1cccc(NC(=O)C(C)C)c1 | -6.67
78 | O=C1CC(N2C(=O)/C(=C/C=C/c3ccccc3)SC2=S)C(=O)N1c1ccccc1 (stereo not given) | -6.61
79 | O=C(O)CCN1C(=O)CC(N2C(=O)/C(=C/c3ccc(Cl)cc3)SC2=S)C1=O (stereo not given) | -12.1
80 | Cc1ccc(S(=O)(=O)NNC(=O)c2cnn(-c3ccccc3)c2C(F)(F)F)cc1 | -1.38
81 | CC(C)(C)C(=O)Nc1ccccc1-c1nc2ccccc2[nH]c1=O | -6.56
82 | O=C(COc1ccccc1[N+](=O)[O-])Nc1ccc(N2CCN(C(=O)c3cccs3)CC2)cc1 | 7.91
83 | Cc1cc(C(=O)N/N=C/c2ccc(Br)o2)n[nH]1 | -0.33
84 | O=C1C2C3C=CC(C3)C2C(=O)N1CCCCCCN1C(=O)C2C3C=CC(C3)C2C1=O (stereo not given) | 7.17
85 | O=C1C=CC(=O)N1Cc1ccccc1 | 18.2
86 | COc1ccc2nc(-c3ccccc3)nc(C3CCCCC3)c2c1 | -28.1
87 | COc1ccc(Cl)cc1NC(=O)CN(C)C(=O)c1cc2c(s1)CCC(C)C2 (stereo not given) | -5.36
88 | Cc1c(CN(C)C)c2c(n1C)C(=O)c1ccc(Br)cc1-2 | -10.7
89 | Cc1c(CN(C)C)c2c(n1Cc1ccccc1)C(=O)c1ccccc1-2 | 5.65
90 | O=C(c1nc2ccccn2c1CNCCn1ccc2ccccc21)N1CCOCC1 | -10.1
91 | COc1ccccc1-c1ccc2nnc(SCC(=O)N3CCCC3)n2n1 | 3.68
92 | CCn1nc(-c2ccccc2)nc2c(=O)n(C)c(=O)nc1-2 | 14.7
93 | Cn1nc(-c2ccccn2)nc2c(=O)n(C)c(=O)nc1-2 | 13.1
94 | Cc1ccc(-n2c3nc(=O)n(C)c(=O)c-3cc3ccccc32)cc1 | 8.69
95 | Cc1ccccc1-n1c2nc(=O)n(C)c(=O)c-2cc2ccccc21 | -5.45
